Measurements published in the antibiotic and cytotoxicity screens of Wong et al. (2023).
Out of some 39,000 compounds screened, about 3,300 (8.5%) were called active. The sample holds actives, similar compounds and a random draw of the others, so the mix is not that of the screen.

These molecules were tested on HepG2 (assay: cytotoxicity call (relative viability < 0.9)). Conditions: 10 µM.

Compound	cytotoxicity call
C[C@@H]1CN([C@@H](C)CO)C(=O)c2cc(NC(=O)Nc3ccc(C(F)(F)F)cc3)ccc2O[C@@H](C)CCCCO[C@H]1CN(C)Cc1ccc(C(F)(F)F)cc1	active
COc1ccc(C#Cc2ccc3c(c2)[C@]2(C(=O)N3)[C@H](c3ccc(OCCO)cc3)N3[C@H](c4ccccc4)[C@H](c4ccccc4)OC(=O)[C@H]3[C@@H]2C(=O)N2CCN(c3ncccn3)CC2)cc1	inactive
Cc1noc(C)c1S(=O)(=O)Nc1ccc2c(c1)C(=O)N([C@@H](C)CO)C[C@H](C)[C@@H](CN(C)Cc1ccc(Cl)c(Cl)c1)OCCCC[C@H](C)O2	inactive
Cc1noc(C)c1S(=O)(=O)Nc1ccc2c(c1)C(=O)N([C@H](C)CO)C[C@@H](C)[C@@H](CN(C)Cc1ccc(C(F)(F)F)cc1)OCCCC[C@H](C)O2	active
C[C@H]1CN([C@@H](C)CO)C(=O)c2cc(C#Cc3cccc(F)c3)cnc2O[C@@H]1CN(C)CC1CCOCC1	inactive
CCOC(=O)c1c(C)c(Cl)c(O)c(Cl)c1O	inactive
COc1ccc(NC(=O)Nc2ccc3c(c2)[C@H]2C[C@H](CC(=O)NCc4ccccn4)O[C@@H](CO)[C@H]2O3)cc1	inactive
C[C@@H]1CN([C@H](C)CO)C(=O)c2cccc(NS(=O)(=O)c3ccccc3)c2O[C@H]1CN(C)Cc1ccc(Oc2ccccc2)cc1	inactive
Cc1ccc(=O)n(CC(=O)O)n1	inactive
C[C@@H]1CCCCO[C@@H](CN(C)Cc2ccc3c(c2)OCO3)[C@@H](C)CN([C@@H](C)CO)C(=O)c2cc(NC(=O)NC3CCCCC3)ccc2O1	inactive
CC(C)NC(=O)N(C)C[C@@H]1OCCCC[C@H](C)Oc2ccc(NS(C)(=O)=O)cc2C(=O)N([C@H](C)CO)C[C@@H]1C	inactive
C[C@@H]1CN([C@H](C)CO)C(=O)Cc2cc(NS(=O)(=O)c3ccc(Cl)cc3)ccc2O[C@H]1CN(C)Cc1ccc(Cl)c(Cl)c1	inactive
C[C@@H]1CN([C@H](C)CO)C(=O)c2cccc(NC(=O)c3nc4ccccc4s3)c2O[C@H]1CN(C)Cc1ccc(Oc2ccccc2)cc1	inactive
C[C@@H]1CCCCO[C@H](CN(C)C)[C@@H](C)CN([C@H](C)CO)C(=O)c2cc(NC(=O)Nc3cccc4ccccc34)ccc2O1	inactive
C[C@@H]1CN([C@@H](C)CO)C(=O)c2cccc(NC(=O)Nc3cccc4ccccc34)c2O[C@H]1CN(C)S(=O)(=O)c1cccs1	inactive
CN(C)CCCNC(=O)C[C@H]1C=C[C@H](NS(=O)(=O)c2ccccc2)[C@H](CO)O1	inactive
CC(=O)N1Cc2cc(C(=O)NCC(F)(F)F)nc(-c3cccc(-c4cc5ccccc5o4)c3)c2[C@H]1CCO	inactive
C[C@@H]1CN([C@@H](C)CO)C(=O)CCCn2nncc2CO[C@@H]1CN(C)C(=O)Nc1ccc2c(c1)OCO2	inactive
C[C@@H]1CN([C@@H](C)CO)C(=O)c2cc(NC(=O)Nc3ccccc3)ccc2O[C@@H]1CN(C)C(=O)Nc1cccc2ccccc12	inactive
CCCNS(=O)(=O)c1c[nH]c(C(=O)OC)c1	inactive
CO[C@@H]1CN(C)C(=O)c2ccc(NC(=O)Nc3cccc(F)c3)cc2OC[C@@H](C)N(C(=O)Nc2cccc(F)c2)C[C@H]1C	inactive

Compound	cytotoxicity call
C[C@@H]1CCCCO[C@H](CN(C)Cc2ccc(C(F)(F)F)cc2)[C@H](C)CN([C@H](C)CO)C(=O)c2cc(NC(=O)NC3CCCCC3)ccc2O1	active
Cc1ccc(S(=O)(=O)Nc2ccc3c(c2)C(=O)N([C@@H](C)CO)C[C@@H](C)[C@@H](CN(C)C(=O)Nc2cccc4ccccc24)OCCCC[C@H](C)O3)cc1	inactive
C[C@@H]1CCCCO[C@@H](CN(C)CC2CCCCC2)[C@H](C)CN([C@H](C)CO)C(=O)c2cc(NC(=O)Nc3ccccc3)ccc2O1	active
Cc1ccc(S(=O)(=O)Nc2ccc3c(c2)C(=O)N([C@@H](C)CO)C[C@H](C)[C@@H](CN(C)C(=O)Nc2ccc4c(c2)OCO4)OCCCC[C@@H](C)O3)cc1	inactive
CN1CCN(C(=O)C[C@H]2CC[C@H]3[C@@H](COC[C@H](O)CN3C(=O)C3CCCC3)O2)CC1	inactive
C[C@@H]1CN([C@@H](C)CO)C(=O)c2cc(NS(=O)(=O)c3ccc(Cl)cc3)ccc2O[C@H]1CN(C)Cc1ccc(Cl)c(Cl)c1	active
C[C@@H]1CN([C@H](C)CO)C(=O)c2cccc(NC(=O)C3CC3)c2O[C@@H]1CN(C)C(=O)Nc1ccc2c(c1)OCO2	inactive
CNC[C@H]1OCCCC[C@H](C)Oc2ccc(NC(=O)c3ccncc3)cc2C(=O)N([C@@H](C)CO)C[C@@H]1C	inactive
COC(=O)Cc1csc(CC(N)=O)n1	active
COc1ccc(S(=O)(=O)N[C@H]2CC[C@@H](CC(=O)N3CCN(c4ccccc4)CC3)O[C@H]2CO)cc1	inactive
C[C@@H]1CN([C@H](C)CO)C(=O)c2cccc(NC(=O)Nc3ccc4c(c3)OCO4)c2O[C@H]1CN(C)Cc1ccc(Oc2ccccc2)cc1	active
CCCN(C)C[C@@H]1OCCCC[C@@H](C)Oc2ccc(NC(=O)Nc3ccc(F)cc3)cc2C(=O)N([C@H](C)CO)C[C@@H]1C	inactive
C[C@@H]1CN([C@H](C)CO)S(=O)(=O)c2ccc(C#Cc3ccccc3F)cc2O[C@@H]1CN(C)CC1CCOCC1	inactive
CC(C)(C)NC(=O)[C@@H]1CN(Cc2cccnc2)CCN1C[C@@H](O)C[C@@H](Cc1ccccc1)C(=O)N[C@@H]1c2ccccc2C[C@@H]1O	inactive
C[C@H](CO)N1C[C@H](C)[C@@H](CN(C)S(C)(=O)=O)Oc2ccc(NC(=O)Cn3cnnn3)cc2CC1=O	inactive
C[C@H](CO)N1C[C@H](C)[C@@H](CN(C)C(=O)Nc2cccc3ccccc23)Oc2c(NS(=O)(=O)c3cccs3)cccc2C1=O	inactive
COc1cccc(NC(=O)N(C)C[C@H]2Oc3cc(Br)ccc3S(=O)(=O)N([C@H](C)CO)C[C@H]2C)c1	inactive
Cc1noc(C)c1NC(=O)Nc1ccc2c(c1)C(=O)N([C@H](C)CO)C[C@H](C)[C@H](CN(C)CC1CCCCC1)OCCCC[C@H](C)O2	inactive
N#C/C(=C\c1ccc(O)c(O)c1)C(N)=O	active
Cc1cccc(CO)n1	inactive
CC(C)C[C@H](NC(=O)[C@@H](COC(C)(C)C)NC(=O)[C@H](Cc1ccc(O)cc1)NC(=O)[C@H](CO)NC(=O)[C@H](Cc1c[nH]c2ccccc12)NC(=O)[C@H](Cc1cnc[nH]1)NC(=O)[C@@H]1CCC(=O)N1)C(=O)N[C@@H](CCCNC(=N)N)C(=O)N1CCC[C@H]1C(=O)NNC(N)=O	inactive

Compound	cytotoxicity call
C[C@@H]1CN([C@@H](C)CO)S(=O)(=O)c2ccc(C3=CCCC3)cc2O[C@H]1CN(C)S(=O)(=O)c1ccc(F)cc1	inactive
Cc1noc(C)c1S(=O)(=O)N(C)C[C@H]1OCCCC[C@H](C)Oc2ccc(NS(=O)(=O)c3cn(C)cn3)cc2C(=O)N([C@@H](C)CO)C[C@@H]1C	inactive
CC(C)NC(=O)Nc1cccc2c1O[C@H](CN(C)S(=O)(=O)c1ccccc1)[C@@H](C)CN([C@H](C)CO)C2=O	inactive
COc1ccc(S(=O)(=O)N(C)C[C@@H]2Oc3ccc(NS(=O)(=O)c4ccccc4)cc3C(=O)N([C@H](C)CO)C[C@H]2C)cc1	inactive
C[C@H](CO)N1C[C@H](C)[C@@H](CN(C)Cc2ccc(Cl)c(Cl)c2)Oc2ccc(NS(=O)(=O)c3ccc(F)cc3)cc2C1=O	inactive
C[C@@H]1CCCCO[C@@H](CN(C)C(=O)NC2CCCCC2)[C@@H](C)CN([C@H](C)CO)C(=O)c2cc(NC(=O)c3ccncc3)ccc2O1	inactive
C=CC(=O)Nc1ccc([C@@H](CCc2ccc(OC)c(OC)c2)OC(=O)[C@@H]2CCCCN2C(=O)C(=O)C(C)(C)CC)cc1	inactive
Cc1ccc(S(=O)(=O)N(C)C[C@H]2Oc3ccc(NC(=O)Nc4ccc(C(F)(F)F)cc4)cc3C(=O)N([C@H](C)CO)C[C@H]2C)cc1	active
C[C@@H]1CN([C@H](C)CO)C(=O)c2cccc(NS(C)(=O)=O)c2O[C@H]1CN(C)C(=O)Nc1ccc2c(c1)OCO2	inactive
C/C=C/c1ccc2c(c1)O[C@H](CN(C)S(=O)(=O)c1ccccc1OC)[C@H](C)CN([C@H](C)CO)S2(=O)=O	inactive
C[C@H](CO)N1C[C@H](C)[C@@H](CN(C)C(=O)CCC(F)(F)F)OCCCC[C@H](C)Oc2ccc(NC(=O)CCC(F)(F)F)cc2C1=O	inactive
COCC(=O)N(C)C[C@@H]1Oc2cc(-c3ccc(C#N)cc3)ccc2S(=O)(=O)N([C@H](C)CO)C[C@H]1C	inactive
COC(=O)CCc1c(c/2[nH]c1/C=C/1\N=C(/C=C/3\N=C(/C=C/4\N/C(=C2)[C@]2(C)[C@H](C(=O)OC)C(=CC=C42)C(=O)OC)C(=C3C=C)C)C(=C1CCC(=O)O)C)C	active
CC(=O)NCCOc1ccc(C(=O)O)cc1	inactive
CC(=O)OC1CCC2(C)C(CCC3C4CC=C(C(C)=O)C4(C)CCC32)C1 (stereo not drawn) [3-beta-ACETOXYALLOPREG-16-EN-20-ONE ]	inactive
COc1cc(F)c(F)c(Nc2ccc(I)cc2F)c1NS(=O)(=O)C1(C[C@H](O)CO)CC1	inactive
C[C@@H]1CN([C@@H](C)CO)C(=O)Cc2cc(NC(=O)Cc3ccccc3)ccc2O[C@@H]1CN(C)Cc1ccc(-c2ccccc2)cc1	active
C[C@@H]1CN([C@H](C)CO)C(=O)c2cc(-c3cncnc3)cnc2O[C@H]1CN(C)C(=O)Nc1ccc2c(c1)OCO2	inactive
O=C(C[C@H]1CC[C@@H]2[C@H](COC[C@H](O)CN2S(=O)(=O)c2ccc(Cl)cc2)O1)N[C@@H]1CCN(Cc2ccccc2)C1	inactive
COc1ccc(NC(=O)Nc2ccc3c(c2)C(=O)N([C@H](C)CO)C[C@@H](C)[C@@H](CN(C)Cc2ccccc2)OCCCC[C@@H](C)O3)cc1	inactive
